This passage reports outcome and AC50 results from PubChem BioAssay (EPA / NIEHS).

The structures appear in SMILES notation. Records with an inconclusive call do not appear. Calls of active or inactive are those of the source. How the source made its calls: active means hit-call score of the fitted dose curve at least 0.9, where 1 is the maximum; inconclusive means response in the unintended direction; inactive means score below 0.9.

bovine Estrogen Receptor (ER), ESR1 (gene 407238), sequence (P49884 whole entry, looked up): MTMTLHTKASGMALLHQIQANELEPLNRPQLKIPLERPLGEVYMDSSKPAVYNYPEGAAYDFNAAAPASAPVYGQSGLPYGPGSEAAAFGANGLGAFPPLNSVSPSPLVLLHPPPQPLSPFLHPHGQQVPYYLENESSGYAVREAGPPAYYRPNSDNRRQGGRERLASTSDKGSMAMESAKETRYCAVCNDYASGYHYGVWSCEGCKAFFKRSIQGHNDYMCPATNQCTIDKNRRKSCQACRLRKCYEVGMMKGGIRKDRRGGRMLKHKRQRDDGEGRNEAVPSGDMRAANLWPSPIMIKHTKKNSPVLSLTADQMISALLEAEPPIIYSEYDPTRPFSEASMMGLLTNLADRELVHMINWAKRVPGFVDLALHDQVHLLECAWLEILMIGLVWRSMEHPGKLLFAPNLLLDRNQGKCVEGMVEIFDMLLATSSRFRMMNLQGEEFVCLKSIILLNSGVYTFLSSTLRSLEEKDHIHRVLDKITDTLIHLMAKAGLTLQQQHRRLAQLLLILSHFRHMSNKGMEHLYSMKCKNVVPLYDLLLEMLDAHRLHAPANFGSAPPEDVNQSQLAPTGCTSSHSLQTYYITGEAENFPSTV
rat Peripheral-type Benzodiazepine Receptor (PBR), Tspo (gene 24230), sequence (P16257 whole entry, looked up): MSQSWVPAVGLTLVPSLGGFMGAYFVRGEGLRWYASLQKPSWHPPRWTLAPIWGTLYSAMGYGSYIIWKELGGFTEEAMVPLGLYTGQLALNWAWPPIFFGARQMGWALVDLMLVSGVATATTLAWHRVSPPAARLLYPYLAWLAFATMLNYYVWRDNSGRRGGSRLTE
Estrogen receptor (Homo sapiens), sequence (P03372 whole entry, looked up): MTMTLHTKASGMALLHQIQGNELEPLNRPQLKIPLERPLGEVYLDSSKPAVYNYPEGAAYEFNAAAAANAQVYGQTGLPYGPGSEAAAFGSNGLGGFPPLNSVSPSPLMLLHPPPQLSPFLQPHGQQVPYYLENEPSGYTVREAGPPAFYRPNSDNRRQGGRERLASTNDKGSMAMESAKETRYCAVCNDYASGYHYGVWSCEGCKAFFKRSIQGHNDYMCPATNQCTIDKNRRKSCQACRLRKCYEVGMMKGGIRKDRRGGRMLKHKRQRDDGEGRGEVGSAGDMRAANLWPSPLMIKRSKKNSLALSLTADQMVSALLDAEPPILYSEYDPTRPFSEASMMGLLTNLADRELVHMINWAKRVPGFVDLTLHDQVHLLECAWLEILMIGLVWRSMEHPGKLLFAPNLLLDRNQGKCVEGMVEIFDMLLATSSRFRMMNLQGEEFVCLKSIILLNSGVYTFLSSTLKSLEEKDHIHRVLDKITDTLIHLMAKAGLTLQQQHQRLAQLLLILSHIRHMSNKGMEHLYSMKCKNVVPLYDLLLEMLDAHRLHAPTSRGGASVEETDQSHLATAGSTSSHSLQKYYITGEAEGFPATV

One test deals with rat Thyrotropin Releasing Hormone Receptor (TRH), Trhr (gene 25570) (UniProt Q01717). In words: NVS_GPCR_rTRH: NovaScreen (NVS) G Protein-Coupled Receptor Assay for rat Thyrotropin Releasing Hormone Receptor (TRH) (AID 2283329).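 Further: hit means lower bound tracer signal versus DMSO baseline.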 The method in brief: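 Rat forebrain membrane prep, radioligand displacement, filter scintillation readout at 4 h. Single conc 25 uM, duplicate; actives retested as concentration series. DMSO = negative control/baseline.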
rat Thyrotropin Releasing Hormone Receptor (TRH), Trhr (gene 25570), sequence (Q01717 whole entry, looked up): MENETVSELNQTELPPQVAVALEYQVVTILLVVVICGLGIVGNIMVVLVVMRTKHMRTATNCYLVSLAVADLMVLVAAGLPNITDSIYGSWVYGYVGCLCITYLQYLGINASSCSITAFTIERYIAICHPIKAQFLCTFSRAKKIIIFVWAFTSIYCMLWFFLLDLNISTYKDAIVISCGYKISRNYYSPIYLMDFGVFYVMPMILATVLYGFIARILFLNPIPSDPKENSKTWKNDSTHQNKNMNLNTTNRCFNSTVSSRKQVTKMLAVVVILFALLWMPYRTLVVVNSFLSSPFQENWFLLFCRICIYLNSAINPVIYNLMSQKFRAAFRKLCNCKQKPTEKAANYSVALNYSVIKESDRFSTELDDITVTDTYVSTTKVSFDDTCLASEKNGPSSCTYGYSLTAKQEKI
In the case of `CC(C)C1=CC2=CC[C@@H]3[C@](C)(CCC[C@@]3(C)C(=O)O)[C@H]2CC1`, the compound was classed as inactive.

On to `CC(=O)OC(C)C`, for which the call was inactive.

For `CN(C)c1ccc(C(=N)c2ccc(N(C)C)cc2)cc1`, the call was inactive.

Turning to `Cc1ccc(C(C)c2ccc(C)c(C)c2)cc1C`, the compound was called inactive.

Regarding `C=C1C2CCC(C2)C1(C)C` (configuration not stated), the compound was classed as inactive.

With `CCCCCCCCCCOS(=O)(=O)O`, the outcome was inactive.

`CO[Si](OC)(OC)c1ccccc1`: the compound was called inactive.

As to `Cc1cc(C)c(C)cc1C`, the outcome was inactive.

In the case of `CCN(CCC#N)c1ccc(N=Nc2c(Cl)cc([N+](=O)[O-])cc2Cl)cc1`, the compound was classed as inactive.

`COC(=O)c1c(C)cc(O)c(C)c1O`: the result was inactive.

Regarding `CC(C)(C)c1ccc(N)cc1`, the result was inactive.

For the compound `NC(=O)N=NC(N)=O`, the result was inactive.

As to `CC=C1CC2C=CC1C2` (configuration not stated), the compound was classed as inactive.

For `CCO[Si](C)(OCC)OCC`, the result was inactive.

`CCOC(=O)Cc1cccc2ccccc12`: the compound was called inactive.

For the compound `CC/C=C\C/C=C\C/C=C\CCCCCCCC(=O)O`, the result was inactive.

Regarding `c1c[nH]cn1`, the compound was called inactive.

On to `NC(=O)c1ccccc1O`, for which the compound was called inactive.

As for `CCCCCc1ccc(Cl)cc1`, the compound was classed as inactive.

For `CCCCCCCC/C=C\CCCCCCCC(=O)OCCO`, the result was inactive.

As to `CCCCC/C=C\CCC=O`, the call was inactive.

The next test concerns the target rat Peripheral-type Benzodiazepine Receptor (PBR), Tspo (gene 24230) (UniProt P16257). The experiment in a line: NVS_MP_rPBR: NovaScreen (NVS) Membrane Protein Assay for rat Peripheral-type Benzodiazepine Receptor (PBR) (AID 2283335). The procedure, abridged: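 Single-concentration duplicate screening at 25 uM preceded concentration-series retesting of actives. Binding of a specific radioligand to rat kidney membrane PBR was read by filtration radiodetection after 1 h, with plate-wise positive and negative controls.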
In general, AC50 refers to the concentration at which the activity in the assay is half-maximal. Regarding `O=c1cc(-c2ccccc2)oc2ccccc12`, the AC50 was 3.68 µM (active).

For `CN(C)c1ccc(C(=N)c2ccc(N(C)C)cc2)cc1`, the AC50 is 11.6 µM (active).

Take `CC(C)c1ccc2c(C(C)C)cc(C(C)C)c(S(=O)(=O)O)c2c1`: the compound was called inactive.

`O=S(=O)(O)c1ccccc1C=Cc1ccc(-c2ccc(C=Cc3ccccc3S(=O)(=O)O)cc2)cc1`: the AC50 was 2.43 µM (active).

With `Cc1ccc(N/N=c2\c(=O)cc/c(=N/Nc3ccc(S(=O)(=O)O)cc3)c2=O)c(C)c1`, the AC50 was 5.26 µM (active).

Another test addresses bovine Estrogen Receptor (ER), ESR1 (gene 407238) (UniProt P49884). In words: NVS_NR_bER: NovaScreen (NVS) Nuclear Receptor Binding Assay for bovine Estrogen Receptor (ER) (AID 2283345).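 Further: actives lower the bound radioligand count which means they displace the ER ligand.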 The method in brief:
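Scintillation counting of displaced radioligand gave the readout; bovine uterine membrane extract supplied the receptor. Measured 18 h post-dose, normalized to DMSO baseline. Single 25 uM duplicate screen preceded concentration-response follow-up.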
Take `CC(=O)OC(C)C`: the outcome was inactive.

For `O=c1cc(-c2ccccc2)oc2ccccc12`, the compound was called inactive.

For the compound `O=C1CCCCCN1SSN1CCCCCC1=O`, the compound was classed as inactive.

In the case of `O=S(=O)(O)c1ccccc1C=Cc1ccc(-c2ccc(C=Cc3ccccc3S(=O)(=O)O)cc2)cc1`, the call was inactive.

Turning to `CC1=Nc2ccc3ccccc3c2C1(C)C`, the compound was called inactive.

`CC(=O)c1ccc2c(c1)CCCC2`: the AC50 was 5.86 µM (active).

For `Cc1cc(O)c(Cl)c(C)c1Cl`, the outcome was inactive.

The next test deals with chimpanzee Androgen Receptor (AR), AR (gene 747460) (UniProt O97775). In words: NVS_NR_cAR: NovaScreen (NVS) Nuclear Receptor Binding Assay for chimpanzee Androgen Receptor (AR) (AID 2283346).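 Further: radioligand displacement from AR measured by scintillation counting in a cell-free assay; a loss of bound radioligand signal versus DMSO counts as binding.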 The method in brief: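 Cell-free competition binding with insect-cell (Sf9/Sf21) extracted chimpanzee AR; scintillation signal from lysate at 72 h. Screened in duplicate at 25 uM, then concentration-response for actives; fitting relative to DMSO.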
chimpanzee Androgen Receptor (AR), AR (gene 747460), sequence (O97775 whole entry, looked up): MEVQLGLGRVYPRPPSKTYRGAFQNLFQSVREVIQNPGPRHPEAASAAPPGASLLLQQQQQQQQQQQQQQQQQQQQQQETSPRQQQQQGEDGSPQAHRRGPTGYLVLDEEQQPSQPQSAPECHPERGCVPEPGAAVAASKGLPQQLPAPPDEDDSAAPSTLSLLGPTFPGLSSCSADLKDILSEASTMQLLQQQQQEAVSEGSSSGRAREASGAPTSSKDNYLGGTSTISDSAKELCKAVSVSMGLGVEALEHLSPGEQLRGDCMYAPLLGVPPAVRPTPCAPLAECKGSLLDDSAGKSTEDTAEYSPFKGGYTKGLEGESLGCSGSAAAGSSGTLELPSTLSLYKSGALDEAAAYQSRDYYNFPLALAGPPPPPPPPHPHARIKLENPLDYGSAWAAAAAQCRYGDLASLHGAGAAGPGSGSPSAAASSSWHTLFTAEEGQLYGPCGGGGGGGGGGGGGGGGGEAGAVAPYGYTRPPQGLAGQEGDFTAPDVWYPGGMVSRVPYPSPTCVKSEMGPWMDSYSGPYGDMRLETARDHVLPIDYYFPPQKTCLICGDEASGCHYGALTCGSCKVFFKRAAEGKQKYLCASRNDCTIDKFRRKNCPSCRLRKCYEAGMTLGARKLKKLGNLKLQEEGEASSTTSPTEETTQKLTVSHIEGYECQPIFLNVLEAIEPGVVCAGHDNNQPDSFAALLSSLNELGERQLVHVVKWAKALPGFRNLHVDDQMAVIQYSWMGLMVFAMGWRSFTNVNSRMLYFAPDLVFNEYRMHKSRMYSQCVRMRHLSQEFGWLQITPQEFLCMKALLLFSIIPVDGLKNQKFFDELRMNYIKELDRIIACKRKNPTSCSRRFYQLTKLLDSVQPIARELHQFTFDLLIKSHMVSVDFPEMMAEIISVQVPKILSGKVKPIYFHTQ
With `CCN(CCC#N)c1ccc(N=Nc2c(Cl)cc([N+](=O)[O-])cc2Cl)cc1`, the AC50 is 16.1 µM (active).

For `COC(=O)c1c(C)cc(O)c(C)c1O`, the AC50 is 13.6 µM (active).

Regarding `Cc1ccc(N/N=c2\c(=O)cc/c(=N/Nc3ccc(S(=O)(=O)O)cc3)c2=O)c(C)c1`, the AC50 is 25 µM (active).

The next test has as its target Estrogen receptor (Homo sapiens) (UniProt P03372). The experiment in a line: NVS_NR_hER: NovaScreen (NVS) Nuclear Receptor Binding Assay for human Estrogen Receptor (ER) (AID 2283348). The method in brief:
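Cell-free MCF7-derived ER preparation, specific radioligand displaced by test compound, read by scintillation counting 18 h post-dosing. Duplicate single-point 25 uM screen, then concentration-response confirmation; DMSO baseline.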
As to `CC(C)C1=CC2=CC[C@@H]3[C@](C)(CCC[C@@]3(C)C(=O)O)[C@H]2CC1`, the compound was classed as inactive.

As for `CC(=O)OC(C)C`, the outcome was inactive.

As to `O=c1cc(-c2ccccc2)oc2ccccc12`, the compound was called inactive.

With `CN(C)c1ccc(C(=N)c2ccc(N(C)C)cc2)cc1`, the compound was called inactive.

As for `CC(C)c1ccc2c(C(C)C)cc(C(C)C)c(S(=O)(=O)O)c2c1`, the compound was called inactive.

Consider `CC/C=C\C/C=C\C/C=C\CCCCCCCC(=O)O`, for which the AC50 was 25 µM (active).

Turning to `O=S(=O)(O)c1ccccc1C=Cc1ccc(-c2ccc(C=Cc3ccccc3S(=O)(=O)O)cc2)cc1`, the outcome was inactive.

Another test has the same target. The experiment in a line: OT_ER_ERaERa_1440: Odyssey Thera (OT) 24-hour HEK293T Protein-Complementation Assay for Estrogen Receptor-alpha/-alpha Homodimer (AID 2283349).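 Further: hits raise fluorescence above DMSO for agonists and antagonists alike.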 The procedure, abridged:
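HEK293T, stable ERα LBD (aa 310-547) homodimer PCA; 24 h compound exposure; mean fluorescence intensity (nuclear for agonists, nuclear plus cytoplasmic for antagonists) vs vehicle; positive fitting direction, DMSO baseline.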
For `CC(C)C1=CC2=CC[C@@H]3[C@](C)(CCC[C@@]3(C)C(=O)O)[C@H]2CC1`, the AC50 was 12 µM (active).

With `CC(=O)OC(C)C`, the outcome was inactive.

For the compound `O=c1cc(-c2ccccc2)oc2ccccc12`, the compound was called inactive.

Consider `CN(C)c1ccc(C(=N)c2ccc(N(C)C)cc2)cc1`, for which the AC50 is 33.4 µM (active).

In the case of `Cc1ccc(C(C)c2ccc(C)c(C)c2)cc1C`, the AC50 was 84.6 µM (active).

In the case of `CC(C)c1ccc2c(C(C)C)cc(C(C)C)c(S(=O)(=O)O)c2c1`, the call was inactive.

`C=C1C2CCC(C2)C1(C)C` (configuration not stated): the compound was called inactive.

In the case of `CCCCCCCCCCOS(=O)(=O)O`, the result was inactive.

Consider `CO[Si](OC)(OC)c1ccccc1`, for which the compound was called inactive.

With `Cc1cc(C)c(C)cc1C`, the compound was classed as inactive.

Take `CCN(CCC#N)c1ccc(N=Nc2c(Cl)cc([N+](=O)[O-])cc2Cl)cc1`: the result was inactive.

For `COC(=O)c1c(C)cc(O)c(C)c1O`, the result was inactive.

On to `CC(C)(C)c1ccc(N)cc1`, for which the compound was called inactive.

Regarding `NC(=O)N=NC(N)=O`, the outcome was inactive.

As to `CC=C1CC2C=CC1C2` (configuration not stated), the outcome was inactive.

On to `CCO[Si](C)(OCC)OCC`, for which the call was inactive.

Regarding `CCOC(=O)Cc1cccc2ccccc12`, the result was inactive.

Consider `CC/C=C\C/C=C\C/C=C\CCCCCCCC(=O)O`, for which the outcome was inactive.

On to `c1c[nH]cn1`, for which the compound was called inactive.

As for `NC(=O)c1ccccc1O`, the call was inactive.

On to `CCCCCc1ccc(Cl)cc1`, for which the compound was classed as inactive.

For `Cc1ccc(N/N=c2\c(=O)cc/c(=N/Nc3ccc(S(=O)(=O)O)cc3)c2=O)c(C)c1`, the outcome was inactive.

On to `CCCCCCCC/C=C\CCCCCCCC(=O)OCCO`, for which the outcome was inactive.

With `CCCCC/C=C\CCC=O`, the outcome was inactive.
